Results on 48 compounds are retold here after PubChem BioAssay AID2685 (National Center for Advancing Translational Sciences (NCATS), 2010).

Out of some 320,000 compounds screened, about 2,100 (0.66%) were called active. Inconclusive results (about 53%) are left out. The call rests on the fitted dose curve; in most records, active means well fitted inhibition curve with a large enough effect in the signal ratio, with a control signal flat (not every such curve was filed as active); inconclusive means small, poorly fitted or top-dose-only effect, or effect the other way, or a change in a side signal; inactive means flat fitted curve, though single readings scatter; the % refers to the signal ratio. The sample as a whole holds a higher share of actives than the screen did.
Potency means the concentration at half of the fitted maximal effect.

A short description of the assay: qHTS Assay for Lipid Storage Modulators in Drosophila S3 Cells.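 On cell number change: cells counted by Cell Tracker Red CMTPX staining in the red channel.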 On lipid storage change, negative = inhibition: on the % scale 0 is the no-effect control and ±100 the full control effect. The note with it: BODIPY lipid droplet fluorescence, 18-24 h, cells fed with added oleic acid; cell number change: measured here: cell count max response; series mostly up to 46.1 µM; lipid storage change, negative = inhibition: at the top concentration. The method, boiled down:
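Laser-scanning cytometry quantifies lipid droplet accumulation (500–530 nm total intensity; droplet/cell object ratio) in oleic acid-fed (400 uM added) Drosophila S3 cells treated with a concentration series. 20 uM Triacsin C defined 100% inhibition.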
Background: qHTS replaces the single test concentration by a dilution series.
In the case of `CCOCC(=O)N1CCCC(C(=O)OCC)C1` (configuration not stated), the Potency is 18.4 µM (active) and the cell number change is -14.8%. For `Cc1nc2ccccn2c1C(=O)NNC(=O)Nc1ccccc1`, the compound was classed as inactive.

In the case of `O=C(O)CCCC(=O)N1CCOCCOCCOCCOCC1`, the “lipid storage change, negative = inhibition” value was -7% (inactive) and the cell number change is 22.2%. As to `O=C(NC1CCSC1=O)c1ccc(Oc2cccc(C(F)(F)F)c2)nc1` (configuration not stated), the “lipid storage change, negative = inhibition” value is -0.249% (inactive) and the cell number change came out at -7.23%. The matching figures for `CC(=O)Nc1ccc(S(=O)(=O)N(C#N)c2nc(N(C)C)nc(N(C)C)n2)cc1`: 0.237% (inactive) and -23%. Taken in the same sequence, the figures for `COc1ccc(Cl)cc1NC(=O)COC(=O)CNC(=O)c1ccc([N+](=O)[O-])c(C)c1` were -1.38% (inactive) and 7.48%. Regarding `Cc1csc(NC(=O)c2ccc(Cn3nc(C)c(Br)c3C)o2)n1`, the Potency was 7.31 µM (active) and the cell number change is -7.94%. Regarding `CCCOc1ccc(N2C(=O)CC(N3CCN(c4ccc([N+](=O)[O-])cc4)CC3)C2=O)cc1` (configuration not stated), the Potency was 2.31 µM (active) and the cell number change was 5.5%. As to `Cc1cc(C)nc(SCC(=O)c2ccc([N+](=O)[O-])cc2)n1`, the compound was classed as inactive. `O=C(COC(=O)COc1ccc2c(c1)CCC2)Nc1ccccc1`: the “lipid storage change, negative = inhibition” value was 3.22% (inactive) and the cell number change is -5.42%. Take `COCCNC(=O)C12CC3CC(CC(Cl)(C3)C1)C2`: the “lipid storage change, negative = inhibition” value was -8.46% (inactive) and the cell number change is 18%. The matching figures for `COCCn1nnnc1SCC(=O)N1CCCCC1`: 0.19% (inactive) and 6.22%. Turning to `COCCN=c1scc(-c2ccc3c(c2)NC(=O)CO3)n1/N=C(\C)c1ccc(O)cc1`, the “lipid storage change, negative = inhibition” value is 2.86% (inactive) and the cell number change is 3.12%.

Take `COc1cc(C(C[N+](=O)[O-])c2c(C)[nH]c3ccccc23)ccc1O` (configuration not stated): the compound was called inactive and the cell number change turned out to be 20.5%. As to `CC(C)(C)c1cc(C(=O)CCN2CCOCC2)cc(C(C)(C)C)c1O`, the Potency was 29.1 µM (active) and the cell number change was -17.7%. For `CC1(C)Cc2c(c(=S)nc(-c3ccccc3)n2CCOCCO)CO1`, the “lipid storage change, negative = inhibition” value is 0.774% (inactive) and the cell number change was 4.5%.

For the compound `O=C(Cn1c2ccccc2c2nc3n(c(=O)c21)CCS3)Nc1ccccc1C(F)(F)F`, the call was inactive and the cell number change is -11.3%.

`O=C(NC(=S)Nc1ccc(S(=O)(=O)Nc2nccs2)cc1)c1ccc(Br)o1`: the “lipid storage change, negative = inhibition” value is 2.23% (inactive). For `COCCNC(=O)CN(Cc1ccc(Cl)cc1)S(C)(=O)=O`, the Potency was 23.1 µM (active) and the cell number change was -6.66%. For `Clc1ccccc1C1CC(c2ccccc2)=Nc2ccccc2N1` (configuration not stated), the “lipid storage change, negative = inhibition” value was -0.673% (inactive) and the cell number change stood at -20.8%.

Take `O=S(=O)(c1ccc(-c2ccccc2)cc1)N1CCCCC1`: the “lipid storage change, negative = inhibition” value was -13% (inactive) and the cell number change was 14.2%. As for `COCC(=O)N1CCN(c2cccc(Cl)c2)CC1`, the “lipid storage change, negative = inhibition” value was 11.4% (inactive) and the cell number change was -20.3%. Take `CCN(CC)S(=O)(=O)c1ccc(S(=O)(=O)N(CC(=O)Nc2ccccc2)Cc2ccco2)cc1`: the “lipid storage change, negative = inhibition” value was -6% (inactive) and the cell number change came out at -12.6%. For `O=C(Nc1ccc2oc(-c3cccnc3)nc2c1)c1ccco1`, the “lipid storage change, negative = inhibition” value is -15.4% (inactive) and the cell number change was -3.59%. Turning to `COc1ccccc1C1=CC(=O)C[C@H](c2ccc(Cl)cc2)C1`, the “lipid storage change, negative = inhibition” value was 12.6% (inactive) and the cell number change is -15.5%. Turning to `CC(NS(=O)(=O)c1ccc(OCC(=O)NCc2ccncc2)cc1)c1ccccc1` (configuration not stated), the compound was classed as inactive and the cell number change was 0.901%. For the compound `O=C(c1ccco1)N1CCN(c2cc(=O)n(-c3ccc(Cl)cc3)c(=O)[nH]2)CC1`, the “lipid storage change, negative = inhibition” value was -21.2% (inactive).

Regarding `COC(=O)c1ccccc1NC(=O)CCNC(=O)Cn1cnc2ccccc2c1=O`, the outcome was inactive and the cell number change was -2.73%.

On to `COc1ccc(N(C(C)C(=O)NC2CCCCCC2)S(C)(=O)=O)cc1` (configuration not stated), for which the Potency is 5.17 µM (active) and the cell number change was found to be 22.1%. `O=c1[nH]c2ccccc2nc1Cc1ccccc1`: the “lipid storage change, negative = inhibition” value is 10.2% (inactive) and the cell number change worked out at -29.6%. Take `O=C1CN(C(=O)c2ccccc2F)C(c2ccc(F)cc2)c2cc(Br)ccc2N1` (configuration not stated): the “lipid storage change, negative = inhibition” value is -0.107% (inactive) and the cell number change is -12.8%. The matching figures for `CC(C)(C)NC(=O)Cn1ccc(=N)c2ccccc21`: 0.397% (inactive) and -1.29%. On to `CCCCC(CC)C(=O)Oc1ccc(O)c(C(C)(C)C)c1` (configuration not stated), for which the Potency is 25.9 µM (active) and the cell number change amounted to -29.2%.

Consider `O=C(c1sc(N2CCOCC2)nc1-c1ccccc1)N1CCCCC1`, for which the “lipid storage change, negative = inhibition” value was 3.96% (inactive) and the cell number change was 3.25%. With `COC(=O)c1cc(NS(=O)(=O)c2ccc(N3CCCCC3)c([N+](=O)[O-])c2)cc(C(=O)OC)c1`, the “lipid storage change, negative = inhibition” value is -9.87% (inactive) and the cell number change worked out at -2.76%. Consider `CC1CCCCC1NC(=O)c1ccc(S(=O)(=O)N2CCCC2)cc1` (configuration not stated), for which the result was inactive and the cell number change was 25.1%. For the compound `Cc1ccc(S(=O)(=O)N2CCOCC2)cc1NC(=O)COC(=O)c1cnc(Cl)c(Cl)c1`, the “lipid storage change, negative = inhibition” value is 15.2% (inactive) and the cell number change was 24.4%.

As to `Cc1ccc2nc(-c3cccc(S(=O)(=O)N4CC(C)OC(C)C4)c3)cn2c1` (configuration not stated), the Potency was 16.4 µM (active) and the cell number change was -15.5%. As to `O=[N+]([O-])c1ccc(Cl)c(/C=N/N2CCN(Cc3ccccc3)CC2)c1`, the “lipid storage change, negative = inhibition” value is 12.3% (inactive) and the cell number change was -3.29%. The matching figures for `CCOc1ccc(C(=O)CCC(=O)N(CC)CC(=O)NCc2cccs2)cc1`: 14.6% (inactive) and 12.9%. Consider `O=S(=O)(Nc1ccncc1)c1ccc(Cl)cc1`, for which the Potency is 10.3 µM (active) and the cell number change was -14.9%. On to `O=C(NCCCO)c1ccc2[nH]c3ccccc3c2c1`, for which the “lipid storage change, negative = inhibition” value was 26.1% (inactive) and the cell number change was -15.6%. Consider `COc1ccc(NC(=S)N2CCC(C(=O)c3ccc(OC)cc3)CC2)cc1`, for which the “lipid storage change, negative = inhibition” value is 10.2% (inactive) and the cell number change is -17.6%. Taken in the same sequence, the figures for `COc1cc2c(cc1OC)C1O[C@](CCCCN3C(=O)c4ccccc4C3=O)(C2)Oc2c1c(=O)oc1ccc(F)cc21` were 16.8% [at 9.22 µM] (inactive) and -5.97%. Taken in the same sequence, the figures for `CCOC(=O)N1CCN(C(=O)c2ccc3nc(N4CCCCC4)sc3c2)CC1` were -10.6% (inactive) and -1.93%.

As for `CC(=O)c1c(C)nn(C(C)CC(=O)O)c1C` (configuration not stated), the “lipid storage change, negative = inhibition” value is -5.84% (inactive) and the cell number change came to -4.59%. The matching figures for `O=S(=O)(NCC(c1cccs1)N1CCc2ccccc2C1)c1ccccc1` (configuration not stated): -15.3% [at 0.0737 µM] (inactive) and 2.02%.

As for `CC1Cc2cc(S(=O)(=O)NCc3ccccc3)ccc2N1C(=O)C1CC1` (configuration not stated), the “lipid storage change, negative = inhibition” value was -7.65% (inactive) and the cell number change turned out to be -26.2%.
